Measurements: PubChem BioAssay AID2625 (National Center for Advancing Translational Sciences (NCATS), 2010)
Results filed as inconclusive are left out. Activity calls are given as the source filed them. Calls follow the shape of the dose curve; as a rule, active = well fitted curve in the direction sought with a large enough effect; inconclusive = small, poorly fitted or top-dose-only effect, or effect the other way, or another doubt; inactive = no such curve, though single readings can be large or run the other way.

These molecules were tested against Pyruvate kinase PKLR (Homo sapiens) (UniProt P30613) (assay: Secondary LDH Assay for Activators of Human Liver Pyruvate Kinase: for Probe SAR). Settings: purified hPK-L, LDH-coupled NADH fluorescence kinetic; series mostly up to 58.2 µM; activity change, positive = activation: at the top concentration.
How it was run: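 Kinetic LDH-coupled read-out: NADH fluorescence loss followed every 30 s for 3–6 min gave initial rates. Reaction: 10 nM human liver PK, 0.1 mM PEP, 4 mM ADP, 0.2 mM NADH, 50 mM Tris-Cl pH 8.0; activation normalised to fructose-bis-phosphate.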
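Also: 0% = uninhibited enzyme rate and 100% = full activation by fructose bisphosphate.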

Sequence of Pyruvate kinase PKLR (Homo sapiens) (P30613 whole entry, looked up): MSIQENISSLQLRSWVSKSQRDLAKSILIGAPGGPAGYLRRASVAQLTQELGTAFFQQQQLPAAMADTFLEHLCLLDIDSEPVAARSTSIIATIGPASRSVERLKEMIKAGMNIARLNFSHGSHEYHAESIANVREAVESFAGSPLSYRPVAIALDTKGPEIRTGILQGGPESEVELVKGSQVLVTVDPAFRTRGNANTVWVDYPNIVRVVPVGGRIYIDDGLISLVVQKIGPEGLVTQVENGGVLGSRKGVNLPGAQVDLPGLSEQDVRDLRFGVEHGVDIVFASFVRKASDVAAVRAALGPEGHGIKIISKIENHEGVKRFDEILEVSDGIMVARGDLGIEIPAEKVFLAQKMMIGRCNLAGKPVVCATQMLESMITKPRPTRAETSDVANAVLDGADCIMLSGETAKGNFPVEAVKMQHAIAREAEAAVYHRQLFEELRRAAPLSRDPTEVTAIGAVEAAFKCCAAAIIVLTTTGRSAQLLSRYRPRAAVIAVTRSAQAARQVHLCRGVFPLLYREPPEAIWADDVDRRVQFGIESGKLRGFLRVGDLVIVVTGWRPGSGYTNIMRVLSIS

Activity change, positive = activation, inactive:
Cc1ccc(NS(=O)(=O)c2cc3c(cc2N2CCC2)NC(=O)CC3)cc1C -23.5%, Cc1ccc(NS(=O)(=O)c2ccc3c(c2)CCO3)cc1C 7.65%, O=C1c2ccccc2C(=O)N1Cc1ccccc1 -1.3%, O=C1c2ccccc2C(=O)N1Cc1cccnc1 0.301%, O=C1c2ccccc2C(=O)N1c1cccc(O)c1 -12.5%, Cc1ccc(NS(=O)(=O)c2ccc3c(c2)CCN(C(=O)C(F)(F)F)C3)cc1C -14.6%, Cc1ccc(N(C)S(=O)(=O)c2ccc3c(c2)CCC(=O)N3)cc1C 7.04%, O=C1CCc2cc(S(=O)(=O)Nc3cccc(B(O)O)c3)ccc2N1 -15.6%, O=S1(=O)N=C(Oc2ccccc2Cl)c2ccccc21 14.9%, O=C1CCc2cc(S(=O)(=O)Nc3cccc(F)c3)ccc2N1 -11.8%, Cc1ccc(NS(=O)(=O)c2ccc3c(c2)CCC(=O)N3)cc1 10.1%, O=C1c2ccccc2C(=O)N1c1ccc(Cl)cc1 -9.95%, CC(C)Nc1cccc(S(=O)(=O)N2CCCN(S(=O)(=O)c3ccc4c(c3)OCCO4)CC2)c1 10.6%, CC(=O)N1CCCc2cc(S(=O)(=O)Nc3ccc(C)c(C)c3)ccc21 -4.77%, O=C1c2ccccc2C(=O)N1c1cccc2ncccc12 -11.6%, O=C1c2ccccc2C(=O)N1c1ccc2ccccc2n1 -17.1%, Cc1ccc(NS(=O)(=O)c2cc3c(cc2N(C)C)NC(=O)CC3)cc1C -12.2%, O=C1CCc2cc(S(=O)(=O)Nc3ccccc3F)ccc2N1 -1.77%

outcome, inactive:
Cc1cc2c(s1)c1cnn(Cc3ccccc3F)c(=O)c1n2C
